Records with an inconclusive call do not appear. Active and inactive are the calls of the source. The calls were made as follows: active = hit-call score of the fitted dose curve at least 0.9, where 1 is the maximum; inconclusive = response in the unintended direction; inactive = score below 0.9.
The molecules below were run on Cytochrome P450 2B6 (Homo sapiens) (UniProt P20813) (assay: CLD_CYP2B6_24hr: CellzDirect (CLD) Gene Expression Assay for xenobiotic metabolism (CYP2B6) at 24 hours (AID 2283686)).
Procedure: CLD_24hr is a cell-based, multiplexed-readout assay that uses hepatocyte, a human liver primary cell, with measurements taken at 24 hours after chemical dosing in a 96-well plate.CLD_CYP2B6_24hr is one of 16 assay component(s) measured or calculated from the CLD_24hr assay. It is designed to make measurements of mRNA induction, a form of inducible reporter, as detected with chemiluminescence signals by Quantitative Nuclease Protection Assay (qNPA) technology.Data from the assay component CLD_CYP2B6_24hr was analyzed at the endpoint, CLD_CYP2B6_24hr, in the positive analysis fitting direction relative to DMSO as the negative control and baseline of activity. Using a type of inducible reporter, gain-of-signal activity can be used to understand changes in the reporter gene as they relate to the gene CYP2B6. Furthermore, this assay endpoint can be referred to as a primary readout. To generalize the intended target to other relatable targets, this assay endpoint is annotated to the cyp intended target family, where subfamily is xenobiotic metabolism.
Human hepatocyte cultures were treated daily for two consecutive days with fresh dosing solutions containing appropriate concentrations of the 320 ToxCast chemicals (chemical identities were blinded to CellzDirect and other ToxCast collaborators), vehicle control (0.2% DMSO), and positive control inducers as summarized in Table 1. Due to the large number of treatment groups and chemicals examined, the ToxCast chemicals were divided into two groups (spanning two independent cultures of hepatocytes from separate donor preparations (Hu778: ToxCast plates 1 and 2; Hu776: ToxCast plates 3 and 4). Each preparation of human hepatocyte cultures was treated with respective vehicle control, medium only control, set of six positive controls/reference chemicals for the five hepatic receptor pathways, and a subset of eight of the ToxCast chemicals (indoxacarb, pyrithiobac-sodium, norflurazon, cyhalofop-butyl, methomyl, thiram, acetochlor, and propiconazole). These replicate data, coupled with internal replicates designed within the blinded ToxCast chemical library, provided additional data to evaluate interindividual differences between hepatocyte preparations and their potential impact on chemical profiles.Cell morphology and integrity were evaluated using phase-contrast microscopy as an indicator of hepatocyte cell health (Tyson & Green, 1987). Cultures for each treatment group (i.e., media, vehicle [0.2% DMSO], positive control inducers [multiple concentrations], and the ToxCast chemicals [multiple concentrations]) were observed and cell morphology was assessed relative to vehicle control cultures at each harvest time point (0, 6, 24, or 48 h). […] Images were evaluated at the conclusion of the study to assess changes in cell integrity and account for the effects of chemical exposure on uncharacteristic changes in concentration-dependent gene expression profiles. The results from these determinations of apparent cytotoxicity were annotated (yes/no) alongside the corresponding qNPA data for reference.At the conclusion of each treatment period, hepatocyte cultures (96-well) were washed with 1 volume of HBSS, lysed by addition of 25 ul ArrayPlate lysis buffer (HTG, Tucson, AZ), and 70 ul/well of Denaturation Oil, denatured by incubation at 95C for 10 min, and frozen at approximately -70C until analysis by nuclease protection assay (qNPA) (Roberts et al., 2007). For qNPA analysis, cell lysates were thawed at 50C for approximately 30 min, qNPA probes were added, and samples were incubated at 95C for 10 min to begin the detection process by denaturing the target RNA, dissociating the duplexes and secondary structure hybridization. At the conclusion of the hybridization period, S1 nuclease reagent was added to each sample to digest all nonprotected nucleotides at 50C for 60-90 min. […]

| Structure (SMILES) | outcome | AC50 |
| --- | --- | --- |
| Cc1[nH]c(=O)n(C(C)(C)C)c(=O)c1Cl | inactive | – |
| CCc1ccc(C(=O)NN(C(=O)c2cc(C)cc(C)c2)C(C)(C)C)cc1 | – | 2.19 µM (active) |
| CC(C)N(C(=O)COc1nnc(C(F)(F)F)s1)c1ccc(F)cc1 | – | 7.16 µM (active) |
| COc1nn(CSP(=S)(OC)OC)c(=O)s1 | – | 1.97 µM (active) |
| Clc1ccccc1-c1nnc(-c2ccccc2Cl)nn1 | – | 0.00929 µM (active) |
| CCN(CC)C(=O)SCc1ccc(Cl)cc1 | – | 3.93 µM (active) |
| COC(=O)c1ccccc1S(=O)(=O)NC(=O)N(C)c1nc(C)nc(OC)n1 | inactive | – |
| CCC(C)(NC(=O)c1cc(Cl)c(C)c(Cl)c1)C(=O)CCl (stereo not given) | – | 3.97 µM (active) |
| CCC(C)(C)C(=O)OC1=C(c2ccc(Cl)cc2Cl)C(=O)OC12CCCCC2 | inactive | – |
| CCS(=O)(=O)c1cccnc1S(=O)(=O)NC(=O)Nc1nc(OC)cc(OC)n1 | inactive | – |
| O=[N+]([O-])c1c(Cl)c(Cl)c(Cl)c(Cl)c1Cl | – | 4.02 µM (active) |
| CNC(=O)CSP(=S)(OC)OC | inactive | – |
| COC(=O)c1ccccc1S(=O)(=O)NC(=O)Nc1nc(C)nc(OC)n1 | inactive | – |
| O=S(=O)(O)C(F)(F)C(F)(F)C(F)(F)C(F)(F)C(F)(F)C(F)(F)C(F)(F)C(F)(F)F | inactive | – |
| O=C(NC(=O)c1c(F)cccc1F)Nc1ccc(OC(F)(F)C(F)OC(F)(F)F)c(Cl)c1 (stereo not given) | inactive | – |
| CCCN(CCOc1c(Cl)cc(Cl)cc1Cl)C(=O)n1ccnc1 | – | 1.89 µM (active) |
| CNC(=O)Oc1ccccc1OC(C)C | – | 1.6 µM (active) |
| COc1cc(OC)nc(NC(=O)NS(=O)(=O)c2cc(NC=O)ccc2C(=O)N(C)C)n1 | inactive | – |
| CCOC1Oc2ccc(OS(C)(=O)=O)cc2C1(C)C (stereo not given) | – | 3.12 µM (active) |
| N#Cc1c(Cl)c(Cl)c(Cl)c(C#N)c1Cl | inactive | – |

| Structure (SMILES) | outcome | AC50 |
| --- | --- | --- |
| C#CCN1C(=O)COc2cc(F)c(N3C(=O)C4=C(CCCC4)C3=O)cc21 | – | 20 µM (active) |
| CC(C)(C)C(O)/C(=C\c1ccc(Cl)cc1Cl)n1cncn1 (stereo not given) | – | 0.621 µM (active) |
| CC[C@H](C)[C@H]1O[C@]2(C=C[C@@H]1C)C[C@@H]1C[C@@H](C/C=C(\C)[C@@H](O[C@H]3C[C@H](OC)[C@@H](O[C@H]4C[C@H](OC)[C@@H](O)[C@H](C)O4)[C@H](C)O3)[C@@H](C)/C=C/C=C3\CO[C@@H]4[C@H](O)C(C)=C[C@@H](C(=O)O1)[C@]34O)O2 (tested in a mixture with another compound) | – | 3.97 µM (active) |
| CNC(=O)/C=C(\C)OP(=O)(OC)OC | – | 0.000497 µM (active) |
| CC(C)(C)C(O)C(Oc1ccc(Cl)cc1)n1cncn1 (stereo not given) | – | 2.51 µM (active) |
| O=[N+]([O-])/N=C1\NCCN1Cc1ccc(Cl)nc1 | inactive | – |
| COP(=S)(OC)Oc1ccc(SC)c(C)c1 | – | 20 µM (active) |
| ClC1C(Cl)C(Cl)C(Cl)C(Cl)C1Cl (stereo not given) | – | 1.39 µM (active) |
| Cc1cc(C)nc(NC(=O)NS(=O)(=O)c2ccccc2C(=O)OC2COC2)n1 | inactive | – |
| CCOCN(C(=O)CCl)c1c(C)cccc1CC | – | 2.05 µM (active) |
| Oc1ccc(Cl)cc1Cc1ccccc1 | inactive | – |
| O=C(O)CCCOc1ccc(Cl)cc1Cl | inactive | – |
| C[C@H]1[C@H](c2ccc(Cl)cc2)SC(=O)N1C(=O)NC1CCCCC1 | – | 2.58 µM (active) |
| OCCOc1ccccc1 | inactive | – |
| O=C(O)COc1ccc(Cl)cc1Cl | inactive | – |
| COP(=O)(OC)OC=C(Cl)Cl | inactive | – |
| CC1(C)C(C=C(Cl)Cl)C1C(=O)OC(C#N)c1ccc(F)c(Oc2ccccc2)c1 (stereo not given) | inactive | – |
| Oc1cc(Cl)ccc1Oc1ccc(Cl)cc1Cl | inactive | – |
| CCC(C)Nc1c([N+](=O)[O-])cc(C(C)(C)C)cc1[N+](=O)[O-] (stereo not given) | – | 3.63 µM (active) |
| CCCN(CCC)c1c([N+](=O)[O-])cc(C(F)(F)F)cc1[N+](=O)[O-] | – | 2.06 µM (active) |

— PubChem BioAssay (EPA / NIEHS)
